Assay outcomes from PubChem BioAssay.
Hits are enriched below; roughly 10% of the tested compounds scored in any of these assays.
Pf growth 96h: inhibits malaria parasite growth, 96 h. hit rate 6.9% among 320,000. Potency, µM (doses to about 28.7 µM), usual class: inhibitors. P. falciparum luciferase reporter growth, 96 h. AID 504834
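Compounds incubated with erythrocytes infected by luciferase-expressing P. falciparum (2% hematocrit, 0.05% parasitemia final) for 96 hours, 37 C in 5% CO2. Growth inhibition scored as decreased luciferase luminescence.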
SARS PLpro yeast: SARS-CoV PLP inhibition in yeast; AID 485353; Potency, µM (doses to about 32.9 µM), usual class: activators; S. cerevisiae expressing SARS-CoV PLpro, growth rescue; hit rate 0.19% among 330,000; calls by dose curve; further: nearly all actives have a fitted effect of over 55% in size
Pf growth 48h: inhibits P. falciparum growth in the first generation, 48 h; hit rate 5.9% among 310,000; Potency, µM (series often up to 28.7 µM), most hits filed as inhibitors; P. falciparum luciferase growth in erythrocytes, 48 h
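Luciferase-expressing parasites in RBCs, 2% Hct / 0.1% parasitemia final; RPMI 1640 + 0.5% Albumax; 37 C, 5% CO2, one generation; luminescence read-out, lower signal = inhibition.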
NS1 inh: influenza NS1 inhibition; hit rate 0.4% among 270,000; Potency, µM (series often up to 46.1 µM); calls by dose curve; further: actives are rising curves; nearly all actives have a fitted effect of over 50% in size
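Recovery from NS1-induced slow growth read by OD600 in budding yeast switched to galactose assay medium (pH 6.0, -URA) at 1:100 dilution. Compound 23 nl per well; the matching strain lacking NS1 serves as control.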
Numbers stand for hits; n = inactive; u = inconclusive; x = no result shown. Unless noted, the call rests on the fitted dose curve; in most records, active means well fitted inhibition curve with a large enough effect; inconclusive means small, poorly fitted or top-dose-only effect, or another doubt; inactive means no such curve, though single readings can be large or run the other way.

SMILES	Pf growth 96h	SARS PLpro yeast	Pf growth 48h	NS1 inh
COc1ccc(C(=O)N2CCN(C3CCC(c4ccccc4)CC3)CC2)cc1OC (configuration not stated)	9.28µM	n	u	n
O=C(C1CCN(S(=O)(=O)c2ccccc2)CC1)N1CCC1	n	n	n	x
O=C(Cc1ccc(Cl)cc1)Nc1cc(S(=O)(=O)N2CCOCC2)ccc1N1CCCC1	n	n	n	x
CCOC(=O)c1ccccc1NC(=O)c1ccc2c(SCC(=O)O)c3c(nc2c1)CCCC3	u	n	2.3µM	n
O=S(=O)(C(=CNc1ccccc1)S(=O)(=O)c1ccccc1)c1ccccc1	10µM	n	n	n
O=Nc1c(O)n(Cc2ccc(Cl)c(Cl)c2)c2ccccc12	9.3µM	n	u	n
COc1ccc(NC(=O)c2cccc(NC(=O)c3ccccc3)c2)c(OC)c1	10µM	n	n	n
CCN(CC)c1ccc(/C=N/NC(=O)c2cccc(S(=O)(=O)Nc3ccccc3OC)c2)cc1	n	n	u	n
Cc1cc(Cl)ccc1OCC(=O)NNC(=O)c1cccnc1	n	n	n	n
S=C(Nc1ccc(Br)cc1)N1CCN(c2ccccn2)CC1	n	n	n	n
Cc1nc(NC(=O)c2ccc(OCC(C)C)cc2)sc1Cc1ccc2c(c1)OCO2	u	n	u	n
Cc1ccc(C)c(CNS(=O)(=O)c2c(C(=O)N3CCCC3)c(C)n(C)c2C)c1	u	n	u	n
CC(C)(CN1CCN(Cc2ccccc2)CC1)NS(=O)(=O)c1ccccc1	n	n	n	n
COc1ccccc1CNC(=O)c1ccc2c(=O)n(CCCN3CCCC3=O)c(=S)[nH]c2c1	15µM	n	u	x
CCOC(=O)C1(CCOc2ccccc2)CCN(C(=O)c2ccc(-n3cccn3)cc2)CC1	10µM	n	u	n
C#Cc1ccc(CN2CCN(CCCc3ccccc3)C(CCO)C2)cc1 (configuration not stated)	u	n	n	n
COc1ccc(CN([C@H](C)CO)S(=O)(=O)N(Cc2ccccc2)[C@H](CO)C(C)C)cc1	u	n	u	x
COc1ccc(C(NC(=O)C(C)C)c2c(O)ccc3ccccc23)cc1 (configuration not stated)	n	n	u	n
Cc1ccc(-n2c(CNc3cccc(Cl)c3)n[nH]c2=S)cc1	n	n	8.3µM	x
O=C(Cc1cccc(NC(=O)C2CCN(C(=O)C3CC3)CC2)c1)Nc1cccc(C(=O)N2CCCC2)c1	u	n	u	x
CC(C)(C)NC(=O)CSc1nc2ccc(Nc3nc(N4CCOCC4)nc(N4CCOCC4)n3)cc2s1	u	n	7.4µM	n
CCCCCC(=O)Nc1cccc(C2=NOC3(C2)C[C@H](C(N)=O)N(C(=O)c2ccccc2C(=O)c2ccccc2)C3)c1 (some centres not stated)	u	n	9.3µM	n
Cc1ccc2cc3cc(C(=O)N4CCCCC4C)oc3nc2c1 (configuration not stated)	n	n	9.3µM	n
COc1cc2c(cc1OC)-c1cc3ccc(OC)c(OC)c3c[n+]1CC2	0.17µM	x	0.19µM	x
NC(=O)c1c(NC(=O)C(=O)N2CCOCC2)sc2c1CCC2	n	n	n	n
SMILES	Pf growth 96h	SARS PLpro yeast	Pf growth 48h	NS1 inh
COc1ccc(C2(CNC(=O)c3ccccc3)CCOCC2)cc1	u	n	u	n
CCC1CCCCN1CCCNC(=O)C1CCN(Cc2nc(-c3ccc(Cl)cc3)oc2C)CC1 (configuration not stated)	n	n	5.2µM	n
CC(Sc1ccc(Cl)cc1)C(=O)N(C)CC(=O)Nc1ccc(N2CCOCC2)cc1 (configuration not stated)	n	n	n	x
Cc1cc(-c2ccco2)n(CC(=O)O)n1	6.6µM	n	n	n
CCc1cc2c(SCC(=O)N3CCCC3=O)ncnc2s1	u	n	n	x
CC1CCCCC12NC(=O)N(CC(=O)Nc1sc3c(c1C(N)=O)CCC3)C2=O (configuration not stated)	10.4µM	n	x	n
Cc1ccc(-n2nc(C)c3c2OC(N)=C(C#N)C3c2ccncc2)cc1 (configuration not stated)	0.52µM	n	n	n
Cc1cc(C)c(S(=O)(=O)N2CCCCC2)c(C)c1N(C)S(=O)(=O)c1ccc(Cl)cc1	u	n	9.3µM	n
CCN(CC)S(=O)(=O)c1ccc(-c2nnc(SCC(=O)Nc3cc(OC)cc(OC)c3)o2)cc1	x	n	13µM	n
CN(C(=O)c1ccc(NC(=O)Cc2cccc(NC(=O)C3CCN(C(=O)C4CCCC4)CC3)c2)cc1)C1CCCC1	u	n	u	x
COc1ccc(C(=O)NC(=S)NCc2ccco2)cc1OC	7.38µM	n	n	n
O=c1[nH]c2cc3c(cc2cc1CN(Cc1cccnc1)C(=S)NCc1ccco1)OCO3	u	n	u	n
